In the supplement of paper PMC10338343:
± gives the standard deviation.

Tested on: MILI (PIWIL2) piRISC loaded with piRNA #1 (26 nt)
Assay: pre-steady-state target cleavage rate (min^-1); guide: piRNA #1 5'p-UGAGGUAGUAGGUUGUAUAGUAUCCA; MIWI and MILI are mouse PIWI proteins and EfPiwi is from a freshwater sponge; tags in brackets are library labels; higher = faster piRNA-guided slicing of the target
Conditions: auxiliary factor: 500 nM mouse GTSF1
How it was run: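 Cleave-'n-Seq: a transcribed, DNA-blocked target RNA library (0.1 nM) was mixed with 1 nM active affinity-purified piRISC carrying one synthetic guide, with or without 500 nM GTSF1 partner protein, in HEPES–potassium acetate buffer at 33 °C for 0–8 or 0–960 min. Uncleaved targets were sequenced and normalised to depth and to weakly complementary targets. Three trials were pooled, and k3 was capped at 0.0001 min^-1. The pre-steady-state cleavage rate came from a burst-and-steady-state fit.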

Sequence | pre-steady-state target cleavage rate
GGAGACCUAUGUAUACAACCUAUCUACCUCA | 0.0415 ± 0.01
GGAGAGGAUACUAUAAAACCUACUACCUCA | 0.181 ± 0.013
GGAGACCAUACUAUAGAACCUACUACCACA | 0.0789 ± 0.021
GGAGACCAUGACUAUACAACCUACUACCUCA | 0.142 ± 0.021
GGAGACCUUACAAUACAACCUACAACCUCA | 0.111 ± 0.011
GGAGACCUAUGUACACAACCUACUACCUCA | 0.0498 ± 0.0086
GGAGACGAUACUAUUGUACCUACUACCUCA | 0.119 ± 0.0095
GGAGACCUUACAAUACAACCUACUACCUGA | 0.0872 ± 0.013
GGAGUGGAUUCUAUACAACCAACUACCUCA | 0.00438 ± 0.0023
GGAGACCAUACAAUACAACCUUCUACCUCA | 0.012 ± 0.0035
GGAGACCUAUGUUAUCAACCUACUACCUCA | 0.0125 ± 0.0029
GGAGACCUAACUUACAACCUACUACCUCA | 0.0068 ± 0.0056
GGAGACCUAUGAAUACAACCUACUAGCUCA | 0.00444 ± 0.0022
GGAGACCUAACUAUACAACGUACUACCUGA | 0.00576 ± 0.0041
GGAGACCUAUCUAUACAACCUUCUUCCUCA | 0.00365 ± 0.0029
GGAGACCUAUGAUAUCAAGCUACUACCUCA | 0.00559 ± 0.0019
